In all, about 5,500 compounds went through this assay and about 2,000 (36%) were called active. Another 18% or so got no clear call; they are omitted. Cut-off read from the data, not from the text of the source: active = normalized growth mostly below about 0.91 (no sharp cut-off); inconclusive = no clear call, values can overlap the other calls; inactive = mostly above about 0.92. This is one part of the list.
Test: chemical genetic growth profiling, strain panel (AID 1159580);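 note: tested at 20 µM; growth read once vehicle control cultures reached saturation at 30 °C; 1 = growth at the plate median or of vehicle wells; lower values mean less growth of the strain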
Conditions: growth OD

Measured: normalized growth

COc1ccc2c(c1)C1(C)CCC(=O)CC1CC2 (stereo not drawn)
inactive: S. cerevisiae deletion strains, locus YAL021C, strain ccr4, stronger effect = lower value 1.01 | S. cerevisiae deletion strains, locus YAL026C, strain drs2, stronger effect = lower value 1.04 | S. cerevisiae deletion strains, locus YAL030W, strain snc1, stronger effect = lower value 1 | S. cerevisiae deletion strains, locus YBL061C, strain skt5, stronger effect = lower value 1.01 | S. cerevisiae deletion strains, locus YBR009C, strain hhf1, stronger effect = lower value 1.01 | S. cerevisiae deletion strains, locus YBR021W, strain FUR4, stronger effect = lower value 0.976 | S. cerevisiae deletion strains, locus YBR023C, strain chs3, stronger effect = lower value 1.01 | S. cerevisiae deletion strains, locus YBR171W, strain sec66, stronger effect = lower value 1.01 | S. cerevisiae deletion strains, locus YBR229C, strain ROT2, stronger effect = lower value 0.994 | S. cerevisiae deletion strains, locus YBR231C, strain swc5, stronger effect = lower value 1.04 | S. cerevisiae deletion strains, locus YBR279W, strain paf1, stronger effect = lower value 1 | S. cerevisiae deletion strains, locus YCL011C, strain gbp2, stronger effect = lower value 1.01 | S. cerevisiae deletion strains, locus YCL016C, strain dcc1, stronger effect = lower value 1 | S. cerevisiae deletion strains, locus YCL029C, strain bik1, stronger effect = lower value 0.986 | S. cerevisiae deletion strains, locus YCL061C, strain MRC1, stronger effect = lower value 1.01 | S. cerevisiae deletion strains, locus YCL069W, strain vba3, stronger effect = lower value 1 | S. cerevisiae deletion strains, locus YCR088W, strain abp1, stronger effect = lower value 1.01 | S. cerevisiae deletion strains, locus YDL005C, strain med2, stronger effect = lower value 1.01 | S. cerevisiae deletion strains, locus YDL035C, strain GPR1, stronger effect = lower value 1.01 | S. cerevisiae deletion strains, locus YDL040C, strain nat1, stronger effect = lower value 0.999 | S. cerevisiae deletion strains, locus YDL074C, strain BRE1, stronger effect = lower value 1.02 | S. cerevisiae deletion strains, locus YDL101C, strain DUN1, stronger effect = lower value 0.998 | S. cerevisiae deletion strains, locus YDL134C, strain PPH21, stronger effect = lower value 0.947 | S. cerevisiae deletion strains, locus YDL185W, strain tfp1, stronger effect = lower value 0.989 | S. cerevisiae deletion strains, locus YDL192W, strain arf1, stronger effect = lower value 0.989 | S. cerevisiae deletion strains, locus YDR001C, strain nth1, stronger effect = lower value 1.01 | S. cerevisiae deletion strains, locus YDR069C, strain doa4, stronger effect = lower value 1.02 | S. cerevisiae deletion strains, locus YDR101C, strain arx1, stronger effect = lower value 1 | S. cerevisiae deletion strains, locus YDR137W, strain rgp1, stronger effect = lower value 0.967 | S. cerevisiae deletion strains, locus YDR150W, strain NUM1, stronger effect = lower value 0.991 | S. cerevisiae deletion strains, locus YDR159W, strain sac3, stronger effect = lower value 1.06 | S. cerevisiae deletion strains, locus YDR162C, strain NBP2, stronger effect = lower value 1 | S. cerevisiae deletion strains, locus YDR195W, strain ref2 1.04 | S. cerevisiae deletion strains, locus YDR297W, strain sur2, stronger effect = lower value 1.02 | S. cerevisiae deletion strains, locus YDR318W, strain mcm21, stronger effect = lower value 0.988 | S. cerevisiae deletion strains, locus YDR334W, strain swr1, stronger effect = lower value 1 | S. cerevisiae deletion strains, locus YDR335W, strain msn5, stronger effect = lower value 1.01 | S. cerevisiae deletion strains, locus YDR388W, stronger effect = lower value 0.989 | S. cerevisiae deletion strains, locus YDR392W, strain spt3, stronger effect = lower value 0.996 | S. cerevisiae deletion strains, locus YDR502C, strain sam2, stronger effect = lower value 0.977 | S. cerevisiae deletion strains, locus YEL003W, strain gim4, stronger effect = lower value 1.01 | S. cerevisiae deletion strains, locus YEL037C, strain rad23, stronger effect = lower value 1.02 | S. cerevisiae deletion strains, locus YEL061C, strain CIN8 (second series), stronger effect = lower value 1.01 | S. cerevisiae deletion strains, locus YEL061C, strain CIN8, stronger effect = lower value 0.993 | S. cerevisiae deletion strains, locus YER015W, strain faa2, stronger effect = lower value 1.01 | S. cerevisiae deletion strains, locus YER016W, strain bim1, stronger effect = lower value 1 | S. cerevisiae deletion strains, locus YER110C, stronger effect = lower value 0.979 | S. cerevisiae deletion strains, locus YER111C, strain swi4, stronger effect = lower value 1.01 | S. cerevisiae deletion strains, locus YER155C, strain BEM2 (second series), stronger effect = lower value 1.02 | S. cerevisiae deletion strains, locus YER155C, strain BEM2, stronger effect = lower value 0.988 | S. cerevisiae deletion strains, locus YER167W, strain BCK2, stronger effect = lower value 0.999 | S. cerevisiae deletion strains, locus YFR010W, strain ubp6, stronger effect = lower value 1.02 | S. cerevisiae deletion strains, locus YGL078C, strain dbp3, stronger effect = lower value 0.982 | S. cerevisiae deletion strains, locus YGL086W, strain mad1, stronger effect = lower value 0.98 | S. cerevisiae deletion strains, locus YGL167C, strain pmr1, stronger effect = lower value 1.01 | S. cerevisiae deletion strains, locus YGL173C, strain kem1, stronger effect = lower value 1.01 | S. cerevisiae deletion strains, locus YGL227W, strain vid30, stronger effect = lower value 1.01 | S. cerevisiae deletion strains, locus YGL240W, strain doc1, stronger effect = lower value 1.01 | S. cerevisiae deletion strains, locus YGL248W, strain PDE1, stronger effect = lower value 0.971 | S. cerevisiae deletion strains, locus YGL253W, strain hxk2, stronger effect = lower value 1.03 | S. cerevisiae deletion strains, locus YGR135W, strain pre9, stronger effect = lower value 0.965 | S. cerevisiae deletion strains, locus YGR252W, strain gcn5, stronger effect = lower value 0.96 | S. cerevisiae deletion strains, locus YHR013C, strain ard1, stronger effect = lower value 1.05 | S. cerevisiae deletion strains, locus YHR027C, strain rpn1, stronger effect = lower value 1.03 | S. cerevisiae deletion strains, locus YHR030C, strain SLT2, stronger effect = lower value 0.993 | S. cerevisiae deletion strains, locus YHR079C, strain IRE1 (second series), stronger effect = lower value 0.991 | S. cerevisiae deletion strains, locus YHR094C, strain hxt1, stronger effect = lower value 0.984 | S. cerevisiae deletion strains, locus YHR129C, strain ARP1, stronger effect = lower value 0.993 | S. cerevisiae deletion strains, locus YHR142W, strain chs7, stronger effect = lower value 1.02 | S. cerevisiae deletion strains, locus YHR200W, strain rpn10, stronger effect = lower value 0.985 | S. cerevisiae deletion strains, locus YIL066C, strain RNR3, stronger effect = lower value 1.01 | S. cerevisiae deletion strains, locus YIL073C, strain SPO22, stronger effect = lower value 0.994 | S. cerevisiae deletion strains, locus YIL125W, strain kgd1, stronger effect = lower value 0.987 | S. cerevisiae deletion strains, locus YIR030C, strain dcg1, stronger effect = lower value 0.983 | S. cerevisiae deletion strains, locus YJL092W, strain hpr5, stronger effect = lower value 1.01 | S. cerevisiae deletion strains, locus YJL095W, strain BCK1 (second series), stronger effect = lower value 1.01 | S. cerevisiae deletion strains, locus YJL095W, strain BCK1, stronger effect = lower value 0.953 | S. cerevisiae deletion strains, locus YJL115W, strain asf1, stronger effect = lower value 1.02 | S. cerevisiae deletion strains, locus YJL129C, strain trk1, stronger effect = lower value 1.01 | S. cerevisiae deletion strains, locus YJL134W, strain LCB3, stronger effect = lower value 0.992 | S. cerevisiae deletion strains, locus YJL154C, strain vps35, stronger effect = lower value 1.01 | S. cerevisiae deletion strains, locus YJL164C, strain tpk1, stronger effect = lower value 1.01 | S. cerevisiae deletion strains, locus YJL166W, strain qcr8, stronger effect = lower value 1.01 | S. cerevisiae deletion strains, locus YJL168C, strain set2, stronger effect = lower value 0.989 | S. cerevisiae deletion strains, locus YJL187C, strain SWE1 (second series), stronger effect = lower value 0.979 | S. cerevisiae deletion strains, locus YJL187C, strain SWE1, stronger effect = lower value 1.01 | S. cerevisiae deletion strains, locus YJR043C, strain POL32, stronger effect = lower value 1.03 | S. cerevisiae deletion strains, locus YKL009W, strain mrt4, stronger effect = lower value 0.969 | S. cerevisiae deletion strains, locus YKL068W, stronger effect = lower value 0.978 | S. cerevisiae deletion strains, locus YKL085W, strain MDH1 (second series), stronger effect = lower value 0.984 | S. cerevisiae deletion strains, locus YKL085W, strain MDH1, stronger effect = lower value 0.984 | S. cerevisiae deletion strains, locus YKL160W, strain elf1, stronger effect = lower value 1 | S. cerevisiae deletion strains, locus YKR001C, strain vps1, stronger effect = lower value 0.965 | S. cerevisiae deletion strains, locus YKR026C, strain gcn3, stronger effect = lower value 1.01 | S. cerevisiae deletion strains, locus YKR091W, strain srl3, stronger effect = lower value 1.01 | S. cerevisiae deletion strains, locus YLL001W, strain dnm1, stronger effect = lower value 1.01 | S. cerevisiae deletion strains, locus YLL026W, stronger effect = lower value 1 | S. cerevisiae deletion strains, locus YLL041C, strain sdh2, stronger effect = lower value 1 | S. cerevisiae deletion strains, locus YLR027C, strain aat2, stronger effect = lower value 1 | S. cerevisiae deletion strains, locus YLR039C, strain RIC1, stronger effect = lower value 0.957 | S. cerevisiae deletion strains, locus YLR058C, strain SHM2, stronger effect = lower value 0.996 | S. cerevisiae deletion strains, locus YLR102C, strain apc9, stronger effect = lower value 0.98 | S. cerevisiae deletion strains, locus YLR221C, strain rsa3, stronger effect = lower value 1.03 | S. cerevisiae deletion strains, locus YLR258W, strain gsy2, stronger effect = lower value 1.02 | S. cerevisiae deletion strains, locus YLR262C, strain YPT6 (second series), stronger effect = lower value 0.99 | S. cerevisiae deletion strains, locus YLR268W, strain sec22, stronger effect = lower value 0.978 | S. cerevisiae deletion strains, locus YLR320W, strain mms22, stronger effect = lower value 1.02 | S. cerevisiae deletion strains, locus YLR330W, strain CHS5, stronger effect = lower value 0.986 | S. cerevisiae deletion strains, locus YLR342W, strain FKS1 (second series), stronger effect = lower value 0.949 | S. cerevisiae deletion strains, locus YLR342W, strain FKS1, stronger effect = lower value 1.01 | S. cerevisiae deletion strains, locus YLR357W, strain rsc2, stronger effect = lower value 1.01 | S. cerevisiae deletion strains, locus YLR370C, strain arc18, stronger effect = lower value 1 | S. cerevisiae deletion strains, locus YLR371W, strain rom2, stronger effect = lower value 1 | S. cerevisiae deletion strains, locus YLR384C, strain iki3, stronger effect = lower value 1.01 | S. cerevisiae deletion strains, locus YLR418C, strain cdc73, stronger effect = lower value 0.962 | S. cerevisiae deletion strains, locus YML016C, strain PPZ1, stronger effect = lower value 0.987 | S. cerevisiae deletion strains, locus YML032C, strain rad52, stronger effect = lower value 0.996 | S. cerevisiae deletion strains, locus YML120C, strain ndi1, stronger effect = lower value 0.996 | S. cerevisiae deletion strains, locus YML124C, strain tub3, stronger effect = lower value 0.98 | S. cerevisiae deletion strains, locus YMR058W, strain fet3, stronger effect = lower value 1.02 | S. cerevisiae deletion strains, locus YMR078C, strain ctf18, stronger effect = lower value 0.985 | S. cerevisiae deletion strains, locus YMR125W, strain sto1, stronger effect = lower value 0.994 | S. cerevisiae deletion strains, locus YMR129W, stronger effect = lower value 1.01 | S. cerevisiae deletion strains, locus YMR205C, strain PFK2, stronger effect = lower value 1.01 | S. cerevisiae deletion strains, locus YMR223W, strain ubp8, stronger effect = lower value 0.975 | S. cerevisiae deletion strains, locus YMR231W, strain pep5, stronger effect = lower value 1.01 | S. cerevisiae deletion strains, locus YMR263W, strain SAP30, stronger effect = lower value 0.99 | S. cerevisiae deletion strains, locus YMR307W, strain GAS1, stronger effect = lower value 1.04 | S. cerevisiae deletion strains, locus YNL067W, strain RPL9B, stronger effect = lower value 0.974 | S. cerevisiae deletion strains, locus YNL071W, strain lat1, stronger effect = lower value 1 | S. cerevisiae deletion strains, locus YNL209W, strain ssb2, stronger effect = lower value 1.01 | S. cerevisiae deletion strains, locus YNL233W, strain BNI4, stronger effect = lower value 0.971 | S. cerevisiae deletion strains, locus YNL248C, strain rpa49, stronger effect = lower value 1.06 | S. cerevisiae deletion strains, locus YNL250W, strain rad50, stronger effect = lower value 0.994 | S. cerevisiae deletion strains, locus YNL271C, strain bni1, stronger effect = lower value 0.986 | S. cerevisiae deletion strains, locus YNL298W, strain CLA4, stronger effect = lower value 0.982 | S. cerevisiae deletion strains, locus YNL307C, strain MCK1, stronger effect = lower value 0.98 | S. cerevisiae deletion strains, locus YNL322C, strain KRE1 (second series), stronger effect = lower value 0.995 | S. cerevisiae deletion strains, locus YNR049C, strain mso1, stronger effect = lower value 1.04 | S. cerevisiae deletion strains, locus YNR052C, strain pop2, stronger effect = lower value 0.986 | S. cerevisiae deletion strains, locus YOL006C, strain TOP1, stronger effect = lower value 0.969 | S. cerevisiae deletion strains, locus YOL012C, strain htz1 0.718 | S. cerevisiae deletion strains, locus YOL147C, strain pex11, stronger effect = lower value 0.988 | S. cerevisiae deletion strains, locus YOR001W, strain rrp6, stronger effect = lower value 1.02 | S. cerevisiae deletion strains, locus YOR061W, strain CKA2, stronger effect = lower value 1 | S. cerevisiae deletion strains, locus YOR069W, strain VPS5, stronger effect = lower value 0.991 | S. cerevisiae deletion strains, locus YOR070C, strain gyp1, stronger effect = lower value 1.02 | S. cerevisiae deletion strains, locus YOR080W, strain dia2, stronger effect = lower value 1.01 | S. cerevisiae deletion strains, locus YOR083W, strain WHI5, stronger effect = lower value 1.01 | S. cerevisiae deletion strains, locus YOR106W, strain vam3, stronger effect = lower value 1.02 | S. cerevisiae deletion strains, locus YOR136W, strain idh2, stronger effect = lower value 0.988 | S. cerevisiae deletion strains, locus YOR144C, strain elg1, stronger effect = lower value 0.985 | S. cerevisiae deletion strains, locus YOR184W, strain ser1, stronger effect = lower value 0.952 | S. cerevisiae deletion strains, locus YOR265W, strain rbl2, stronger effect = lower value 0.987 | S. cerevisiae deletion strains, locus YOR270C, strain vph1, stronger effect = lower value 1.07 | S. cerevisiae deletion strains, locus YOR290C, strain snf2, stronger effect = lower value 0.981 | S. cerevisiae deletion strains, locus YOR316C, strain cot1, stronger effect = lower value 0.992 | S. cerevisiae deletion strains, locus YPL051W, strain arl3, stronger effect = lower value 1.02 | S. cerevisiae deletion strains, locus YPL055C, strain LGE1, stronger effect = lower value 1.02 | S. cerevisiae deletion strains, locus YPL078C, strain atp4, stronger effect = lower value 0.996 | S. cerevisiae deletion strains, locus YPL106C, strain sse1, stronger effect = lower value 1.04 | S. cerevisiae deletion strains, locus YPL240C, strain hsp82, stronger effect = lower value 0.986 | S. cerevisiae deletion strains, locus YPR119W, strain clb2, stronger effect = lower value 0.984 | S. cerevisiae deletion strains, locus YPR141C, strain kar3, stronger effect = lower value 0.96 | S. cerevisiae deletion strains, locus YPR163C, strain tif3, stronger effect = lower value 0.97 | S. cerevisiae deletion strains, locus YPR167C, strain met16, stronger effect = lower value 0.981 | S. cerevisiae deletion strains, strain wtn01, stronger effect = lower value 0.98 | S. cerevisiae strains, strain wild type, stronger effect = lower value 1

Source: PubChem BioAssay AID1159580 (chemical genetic matrix, 2015)
